Screens from PubChem.
Lamin A splicing – qHTS Assay for Modulators of Lamin A Splicing. hit rate 0.01% among 200,000. HeLa LMNA splicing GFP/RFP minigene ratio, 48 h. Potency, µM (highest dose often 46.1 µM), inactives show at the highest dose ratio change, negative = inhibition, most hits filed as inhibitors; active = well fitted inhibition curve with a large enough effect in the signal ratio, with a control signal flat, not every such curve was filed as active; inconclusive = small, poorly fitted or top-dose-only effect, or effect the other way, or a change in a side signal; the % refers to the signal ratio; note: potency is the fitted concentration of half-maximal effect
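S3 HeLa cells stably expressing lamin A-EGFP splicing minigene plus DsRed2, 600 cells/well, 48 h compound exposure at 37C. Laser-scanning cytometry; analysed as GFP (500-530 nm)/RFP (575-640 nm) total intensity ratio; 0.5% DMSO vehicle.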
12-hLO inh – qHTS Assay for Inhibitors of 12-hLO (12-human lipoxygenase); purified 12-hLO, xylenol orange hydroperoxide absorbance; Polyunsaturated fatty acid lipoxygenase ALOX12 (Homo sapiens), P18054; Potency, µM (titrated, usually from 57.1 µM), without a hit: at the top dose activity change, negative = inhibition, hits mostly inhibitors; hit rate 0.12% among 150,000; active = well fitted inhibition curve with a large enough effect; inconclusive = small, poorly fitted or top-dose-only effect; note: potency is the fitted concentration of half-maximal effect; nearly all actives have a fitted effect of over 55% in size
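Xylenol orange chromogenic assay: hydroperoxide from 12hLO oxidises Fe(II), giving red-shifted Fe(III)-XO absorbance. Conditions: 150 nM enzyme, 40 uM arachidonic acid, 25 mM Hepes pH 7.0, 0.01% Triton X-100, 30 min, room temperature.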
HPGD block – qHTS Assay for Inhibitors of HPGD (15-Hydroxyprostaglandin Dehydrogenase); 15-hydroxyprostaglandin dehydrogenase [NAD(+)] (Homo sapiens), P15428; Potency, µM, inactives show at the highest dose activity change, negative = inhibition, actives largely listed as inhibitors; AID 894, 2007; purified HPGD, NADH fluorescence kinetic, PGE2 substrate; hit rate 4.3% among 150,000; note: potency is the fitted concentration of half-maximal effect
Target sequence (P15428 whole entry, looked up): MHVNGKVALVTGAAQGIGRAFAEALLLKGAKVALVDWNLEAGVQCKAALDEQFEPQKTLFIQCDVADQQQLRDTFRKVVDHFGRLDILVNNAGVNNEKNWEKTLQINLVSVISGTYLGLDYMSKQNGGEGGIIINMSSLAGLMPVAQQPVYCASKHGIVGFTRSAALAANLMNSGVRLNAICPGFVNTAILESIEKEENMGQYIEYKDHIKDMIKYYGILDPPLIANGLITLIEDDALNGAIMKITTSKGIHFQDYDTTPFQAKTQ
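20 nM HPGD preincubated 15 min at room temperature with compound in 50 mM Tris-HCl pH 8, 0.01% Tween 20. Started with 1 mM NAD+ and 30 uM prostaglandin E2; NADH fluorescence (360/450 nm) read 5 times over 30-s intervals, last minus first.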
ALDH1A1 inh – qHTS Assay for Inhibitors of Aldehyde Dehydrogenase 1 (ALDH1A1); Aldehyde dehydrogenase 1A1 (Homo sapiens), P00352; Purified ALDH1A1, NADH fluorescence, propionaldehyde substrate; Potency, µM (highest dose often 75.3 µM), for the others: at the top dose activity, negative = inhibition, actives largely listed as inhibitors; hit rate 7.3% among 220,000;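 note: potency is the fitted concentration of half-maximal effect; plate controls were no enzyme wells and a reference inhibitor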
Target sequence (P00352 whole entry, looked up): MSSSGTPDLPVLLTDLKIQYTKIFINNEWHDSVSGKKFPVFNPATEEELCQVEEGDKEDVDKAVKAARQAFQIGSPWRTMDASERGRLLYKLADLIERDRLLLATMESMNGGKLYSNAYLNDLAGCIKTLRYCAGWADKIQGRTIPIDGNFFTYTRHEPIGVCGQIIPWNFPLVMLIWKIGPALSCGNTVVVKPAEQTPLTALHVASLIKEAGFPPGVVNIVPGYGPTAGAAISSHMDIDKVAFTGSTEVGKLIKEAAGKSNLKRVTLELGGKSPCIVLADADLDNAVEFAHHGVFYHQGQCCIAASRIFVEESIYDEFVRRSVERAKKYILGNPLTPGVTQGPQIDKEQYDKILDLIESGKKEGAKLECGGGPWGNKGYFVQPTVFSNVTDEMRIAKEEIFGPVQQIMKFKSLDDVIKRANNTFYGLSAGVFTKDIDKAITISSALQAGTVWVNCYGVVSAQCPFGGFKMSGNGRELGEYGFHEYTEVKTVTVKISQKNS
PNC assembly inh – High Content Assay for Compounds that inhibit the Assembly of the Perinucleolar Compartment; hit rate 3.1% among 140,000; PC3M PTB-GFP, PNC prevalence imaging, 16 h; hits give low values; activity change (PNC), negative = inhibition, % at 10 µM;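 active = readout at or below -70, meaning at least 70% loss of cells showing the perinucleolar compartment, a nuclear body marking cancer cells; inconclusive = readout between -30 and a set limit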;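 note: plate controls were DMSO wells for no effect and camptothecin positive control wells for full effect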
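Read-out is percentage of cells bearing a perinucleolar compartment, from automated 20x imaging of fixed, Hoechst-stained PC3M PTB-GFP cells. Cells were seeded 4 h, then exposed 16 h to compound (23 nl of library stock) in duplicate plates.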
Numbers without * were called inactive; ? = inconclusive; nt = no result given; [ ] = remark or other dose. The list is not random: actives were taken first. Their share in the collection is about 10%. Unless noted, calls come from the whole dose curve; as a rule, active = well fitted inhibition curve with a large enough effect (not every such curve was filed as active); inconclusive = small, poorly fitted or top-dose-only effect, or another doubt; inactive = no such curve, though single readings can be large or run the other way. Unless noted, % is set by controls: 0 for no effect and ±100 for the full control effect.

SMILES	Lamin A splicing	12-hLO inh	HPGD block	ALDH1A1 inh	PNC assembly inh
Cc1cc(C)cc(-n2c(O)c(C=NC3CCS(=O)(=O)C3)c3ccccc3c2=O)c1 (configuration not stated)	-24.4%	7.8%	-13.7%	-3.6%	-9.5
CCOc1ccccc1NC(=O)CSc1nc2c([nH]c3ccccc32)c(=O)n1-c1ccccc1	21.4%[46 µM]	nt	nt	nt	nt
Cc1cc(-c2csc(N)n2)c(C)n1-c1ccc(Cl)c(Cl)c1	-7.4%	-1.4%	-8.6%	-15.3%	?
Fc1ccc(Nc2ccnc(-c3ccccc3C(F)(F)F)n2)cc1	-28.9%	nt	nt	2.3%	nt
Cc1ccc(NC(=O)c2cc(S(=O)(=O)N3CCC4(CC3)OCCO4)ccc2F)cc1Cl	-15.4%[46 µM]	nt	nt	nt	nt
CCCOc1ccc(Cc2nc(N)nc(N)n2)cc1	?	0.5%	-12.3%	2.8%	-10.8
O=[N+]([O-])c1cc(-c2ccn[nH]2)ccc1Cl	nt	nt	nt	-7.2%	nt
CCCc1cc(=O)n2[nH]c(-c3ccc(C)cc3)cc2n1	1.8%	-7.3%	?	?	-3.0
Cn1cc([N+](=O)[O-])c(C(=O)Nc2ccc(C(=O)N3CCCCC3)cc2)n1	?	-0.8%	0.398µM*	-11.7%	?
CN1c2ccccc2C(C)(C)C12CC(c1cccc(S(=O)(=O)N3CCCC3)c1)=NO2 (configuration not stated)	?	1.0%	-20.8%	-10.4%	-117.0*
CC(=O)Nc1ccc(S(=O)(=O)Nc2nc3ccccc3nc2Nc2ccc(S(N)(=O)=O)cc2)cc1	-6.7%	-0.5%	?	?	32.3
O=c1c2cc(Cl)ccc2[nH]c(=S)n1Cc1ccco1	17.5%	-9.1%	-19.7%	11.2µM*	13.3
COc1ccc(OC)c(NS(=O)(=O)c2ccc3c(c2)n(C)c(=O)n3C)c1	14.8%	-5.7%	1.1%	-9.8%	3.4
CCOC(=O)c1sc(NC(=O)CSc2ncn[nH]2)c(C#N)c1C	2.5%	-2.8%	-13.2%	-7.8%	-11.1
O=C(Nc1ccc(F)cc1)C(c1ccccc1)N1CCN(S(=O)(=O)c2c(F)cccc2F)CC1 (configuration not stated)	?	-2.7%	-8.5%	7.94µM*	0.1
OC[C@@H]1O[C@@H](n2cnc3c(Nc4ccccc4)ncnc32)[C@@H](O)[C@H]1O	nt	-4.0%	nt	nt	nt
Cc1nc2cnc(N(C)C)nc2n(-c2ccccc2)c1=O	-19.5%	nt	nt	?	nt
Cc1cc(NC(=O)CSc2ccc3nnc(-c4cccs4)n3n2)no1	-0.2%	-1.6%	-13.3%	0.9%	-105.7*
C=CCn1c(Cc2ccccc2)n[nH]c1=S	nt	nt	nt	-3.6%	nt
CC(C(=O)O)c1ccc(C(=O)c2cccs2)cc1 (configuration not stated)	nt	0.5%	?	?	nt
O=C(CSc1ccc(-c2ccco2)nn1)NCc1ccc(Cl)cc1	-7.4%	-4.9%	-18.2%	7.08µM*	16.4
COC(=O)c1cccc(-n2c(C)cc(C=O)c2C)c1	4.9%	-8.3%	-13.0%	7.94µM*	5.4
Cc1cc(NC(=O)CSc2n[nH]c(-c3cccs3)n2)no1	11.9%	-1.5%	14.1µM*	5.3%	?
N#Cc1c(SCC(N)=O)nsc1SCc1ccc(Cl)cc1	3.2%	-8.1%	-12.8%	-5.5%	-82.8*
COc1cccc(Cn2c(=O)c(CCc3ccccc3)nc3cnc(OC)nc32)c1	nt	-14.4%	-16.6%	3.4%	nt
SMILES	Lamin A splicing	12-hLO inh	HPGD block	ALDH1A1 inh	PNC assembly inh
COCCNC(=S)c1ccc(Br)cc1	nt	nt	nt	8.91µM*	nt
Nc1nonc1C(=O)NC(c1ccccc1)c1ccccc1	-4.0%	-1.5%	-0.1%	14.1µM*	6.0
Cn1ncc([N+](=O)[O-])c1C(=O)Nc1nccs1	3.3%	-1.8%	?	0.4%	-105.5*
COCCCn1cnnc1SCC(=O)Nc1ccc(S(=O)(=O)N2CCCC2)cc1	3.1%	1.6%	-7.3%	11.2µM*	32.8
O=C(CC1(c2ccc(Cl)cc2)C2CC3CC(C2)CC1C3)NCCO (configuration not stated)	nt	nt	nt	12.6µM*	nt
O=C(NC1CCCCC1)C(c1cc2c(cc1[N+](=O)[O-])OCO2)N1CCCCC1 (configuration not stated)	-4.5%	-5.5%	?	28.2µM*	36.5
COc1cc(OC)c(NC(=O)C(CC(C)C)N2Cc3ccccc3C2=O)cc1Cl (configuration not stated)	5.8%[46 µM]	nt	nt	nt	nt
CN(C)S(=O)(=O)Nc1ccc2c(c1)OCO2	0.9%	-0.7%	?	1.5%	0.2
O=C(NC(=S)Nc1ccc(S(=O)(=O)Nc2nccs2)cc1)c1ccc(Br)o1	nt	nt	nt	31.6µM*	nt
c1ccc(CN(CCN(Cc2ccccn2)Cc2ccccn2)Cc2ccccn2)nc1	nt	nt	nt	-14.1%	nt
Cc1ccc(C)c(-n2nnnc2Sc2nnnn2-c2ccccc2)c1	?	-1.8%	-7.1%	22.4µM*	-0.4
COc1ccc(CCNC(=O)Cc2cc(=O)[nH]c(=O)[nH]2)cc1OC	3.4%	12.7%	-5.9%	5.8%	62.1
O=C(CN1CCN(c2ccc(O)cc2)CC1)Nc1ccc(SC(F)F)cc1	?	-17.2%	-6.7%	8.91µM*	-2.5
CS(=O)(=O)Nc1cccc(-c2nc(NCc3cccnc3)c3ccccc3n2)c1	-8.6%	2.3%	-15.1%	7.5%	nt
CCn1c(SCC#N)nc2c(c1=O)C1(CCCC1)Cc1ccccc1-2	?	-5.0%	-10.9%	-0.2%	?
COc1cccc(CC(NC(C)=O)C(=O)NC2CCN(c3ncccc3[N+](=O)[O-])CC2)c1 (configuration not stated)	2.5%[46 µM]	nt	nt	3.9%	nt
COc1cc(C(=O)Nc2nnc(C(C)(C)C)s2)c([N+](=O)[O-])cc1OC	-3.6%	-0.7%	20µM*	?	-3.2
Cc1nnc(-c2cnn(-c3ccccc3)c2N)n1Cc1ccncc1	-4.3%	6.3%	-7.3%	-4.1%	17.8
Cc1cc(=O)oc2c1ccc1oc(/C(=N/O)c3ccccc3)c(C)c12	?	-2.9%	12.6µM*	?	38.3
CCCn1c2ccccc2c2cnn(CC(=O)N(C)c3ccc(F)cc3)c(=O)c21	-4.5%[46 µM]	nt	nt	nt	nt
COc1cccc(OC)c1OCCNC[C@@H]1CSc2ccccc2O1	nt	1.1%	nt	nt	nt
CN(C)c1ccc(CN(C(=O)C2COc3ccccc3O2)C2CCS(=O)(=O)C2)cc1 (configuration not stated)	-3.8%	-17.9%	nt	4.47µM*	11.1
CCn1nnnc1-c1ccc(OC)c(S(=O)(=O)Nc2ccc(C)c(C)c2)c1	-4.1%	-0.1%	-6.2%	7.08µM*	?
